From PubChem BioAssay AID435000 (NMMLSC, 2010)
The other results are listed elsewhere or left out. Unmarked numbers belong to inactive results.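 How the source made its calls: active means fluorescence response below 15%; inactive means the rest.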

Experiment: yeast superoxide dye artefact check – S. cerevisiae BY4741, flow cytometry, artefact control for yeast caloric restriction mimetic project (AID 435000);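 further: percent of the mean fluorescence averaged over all compound wells on the plate; lower means stronger quenching of DHE signal or ROS scavenging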
Conditions: S. cerevisiae BY4741, DHE fluorescence, at 10 µM, hits give low values

Row | SMILES | fluorescence response
1 | CN1CCN(C(=S)SCC(=O)Nc2ccc(Cl)cc2C(=O)c2ccccc2)CC1 | 104%
2 | C[C@]12CCC3C(CC[C@H]4C[C@@H](O)CC[C@]34C)C1C[C@@H](O)[C@H]2O (some centres not stated) | 99%
